Bioassay records: PubChem BioAssay, The Scripps Research Institute Molecular Screening Center
hgDAF-12 ag = hgDAF-12 agonism, primary luciferase screen | activation, % at 6.8 µM | hit rate 1.8% among 370,000 | HEK293 GAL4-hgDAF12 UAS-luciferase reporter, agonist luminescence; normalized to butyrate control;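 active = activation above a cutoff set at the mean of all screened compounds plus 3 SD, cut at about 10% in these data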;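 note: 0% = DMSO wells and 100% = sodium butyrate wells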
DAX1 inh-1 = inhibitors of DAX1 repression of SF-1 activated StAR promoter. HEK293T StAR-luciferase reporter, SF-1/DAX-1 repression relief. inhibition, % at 6.8 µM. hit rate 1.1% among 370,000. AID 652010;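 active = inhibition above the mean over all tested compounds plus 3 SD, cut at about 3.6% in these data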;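 note: 0% = DAX-1 cells with DMSO and 100% = cells lacking DAX-1 with DMSO; higher inhibition means more luminescence from relief of DAX-1 repression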
hcDAF12 agonist = activators of H. contortus DAF-12 nuclear receptor | hit rate 1.4% among 370,000 | HEK293 hcDAF-12 lit1-tk-luc reporter, luminescence; 0% DMSO, 100% Δ7-dafachronic acid | activation, % at 6.8 µM;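 active = activation above the mean of all tested compounds plus 3 SD, cut at about 5.5% in these data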;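 note: 100% = response to 3 µM Δ7-dafachronic acid high control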
DAX1 inh-2 = NR0B1 (DAX1) inhibition | P51843 | HEK293 Gal4-DAX1 luciferase reporter, luminescence | inhibition, % at 6.75 µM | hit rate 0.99% among 340,000;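 active = inhibition above the mean over all tested compounds plus 3 SD, cut at about 4.2% in these data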;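 note: 0% = DAX1-transfected cells with DMSO and 100% = empty-vector control cells with DMSO; inhibition shows as a rise in luminescence from relieved DAX1 repression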
Target sequence (P51843 207-470 limits assumed): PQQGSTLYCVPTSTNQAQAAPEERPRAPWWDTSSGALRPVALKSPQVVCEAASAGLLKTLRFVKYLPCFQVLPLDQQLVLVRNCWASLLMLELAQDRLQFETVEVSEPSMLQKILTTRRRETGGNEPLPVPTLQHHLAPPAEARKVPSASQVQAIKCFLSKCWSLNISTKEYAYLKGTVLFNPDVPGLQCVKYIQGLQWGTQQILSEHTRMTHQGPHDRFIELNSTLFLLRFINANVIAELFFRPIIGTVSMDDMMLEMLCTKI
ssDAF12 agonist = S. stercoralis DAF-12 activation, primary screen; HEK293 ssDAF-12/GRIP1 lit1-tk-luc reporter, luminescence; % of 3 µM dafachronic acid response; activation, % at 6.8 µM; hit rate 1% among 370,000; AID 652126;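 active = activation above the mean over all tested compounds plus 3 SD, cut at about 0.9% in these data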;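 note: 0% = DMSO-only wells and 100% = 3 µM delta7-dafachronic acid wells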
* hit, by the source's call. Rows were chosen to be rich in hits. Some 4.1% of all compounds tested hit in one or more screens of this group.

Results for COc1ccc(/C=C2\Oc3cc(OCC(=O)N4CCC[C@H]4C(=O)O)ccc3C2=O)c(OC)c1 ?
DAX1 inh-2: 6.7*

Results for COC(=O)[C@]12C[C@H](CC(=O)N3CCC(c4ccccc4)CC3)C(=O)N(Cc3ccc4c(c3)OCO4)C1=C[C@H](COCc1ccccc1)O[C@@H]2C ?
hgDAF-12 ag: 0.3; DAX1 inh-1: 0.0; hcDAF12 agonist: 1.4; ssDAF12 agonist: -1.2

How did O=C(/C=C/c1ccc(Cl)c(Cl)c1)N1CCc2ccccc21 do in these assays?
hgDAF-12 ag: 9.9; DAX1 inh-1: 1.1; hcDAF12 agonist: 1.6; DAX1 inh-2: 0.2; ssDAF12 agonist: -0.9

What do the screens show for `CC(=O)c1ccc(NC(=O)Nc2cccc(Cl)c2)cc1`?
hgDAF-12 ag: 12.9*; DAX1 inh-1: 3.1; hcDAF12 agonist: 2.7; DAX1 inh-2: 2.0; ssDAF12 agonist: 0.8

Results for C/C=C/C=C/C(=O)c1cc(C)c(OC(=O)CNC(=O)OC(C)(C)C)c(C)c1O ?
hgDAF-12 ag: 0.1; DAX1 inh-1: 0.1; hcDAF12 agonist: -1.0; ssDAF12 agonist: -1.0

What do the screens show for `Cn1nnnc1Sc1ncnc2scc(-c3cnc(N)nc3)c12`?
hgDAF-12 ag: -1.1; hcDAF12 agonist: -0.1; ssDAF12 agonist: -2.0

How did CCc1ccc(C2=NN(C(=O)CCC(=O)O)C(c3cccs3)C2)cc1 (stereo unspecified) do in these assays?
hgDAF-12 ag: 6.0; DAX1 inh-1: -0.5; hcDAF12 agonist: 1.0; DAX1 inh-2: 4.7*; ssDAF12 agonist: 0.1

Results for O=C(OC12CCCN(C1)/C(=C/c1cccnc1)C2)c1ccccc1 (stereo unspecified) ?
hgDAF-12 ag: -4.7; DAX1 inh-1: -2.2; hcDAF12 agonist: -4.5; ssDAF12 agonist: -2.3

Results for Nc1nonc1-n1nnc(C(=O)N/N=C/c2cccc(F)c2)c1CN1CCCCCC1 ?
hgDAF-12 ag: 1.1; DAX1 inh-1: -0.1; hcDAF12 agonist: -0.8; DAX1 inh-2: 4.7*; ssDAF12 agonist: -1.6

Results for Cc1noc(C)c1-c1ccc(C(=O)NC2CCCCC2)c2occc12 ?
hgDAF-12 ag: 5.2; DAX1 inh-1: -0.1; hcDAF12 agonist: -1.1; ssDAF12 agonist: 1.7*

How did CN(C)c1ccc(/C=N/NC(=O)c2sccc2-n2cccc2)cc1 do in these assays?
hgDAF-12 ag: 10.8*; DAX1 inh-1: 2.5; hcDAF12 agonist: 1.8; DAX1 inh-2: 0.6; ssDAF12 agonist: -0.9

What do the screens show for `CCOC(=O)c1sc(=NC(=O)c2cc(OC)c(OC)c(OC)c2)n(C)c1C`?
hgDAF-12 ag: -0.6; DAX1 inh-1: 0.1; hcDAF12 agonist: -0.3; DAX1 inh-2: -0.1; ssDAF12 agonist: -1.2

How did O=C1C=CC(=O)N1CCNc1ncc(C(F)(F)F)cc1Cl do in these assays?
hgDAF-12 ag: -5.8; DAX1 inh-1: -1.5; hcDAF12 agonist: -4.0; DAX1 inh-2: -1.6; ssDAF12 agonist: -1.2

Results for O=C(N1CCOCC1)N1CC[C@H]2[C@H](CCCN2Cc2cc(F)cc(F)c2)C1 ?
hgDAF-12 ag: 1.8; DAX1 inh-1: 0.4; hcDAF12 agonist: -0.9; ssDAF12 agonist: -1.5

Results for COc1ccc(CC(=O)Nc2ccc(-c3ccc4nnc(C)n4n3)cc2)cc1OC ?
hgDAF-12 ag: -4.7; DAX1 inh-1: 0.8; hcDAF12 agonist: -1.1; DAX1 inh-2: 5.7*; ssDAF12 agonist: 0.2

How did Cc1c(C(=O)N/N=C/c2ccccc2Cl)[nH][nH]c1=O do in these assays?
hgDAF-12 ag: 5.8; DAX1 inh-1: 1.2; hcDAF12 agonist: -0.9; ssDAF12 agonist: -0.8

How did CC(Oc1ccc(Cl)cc1Cl)C(=O)NNC(=O)c1cccnc1 (stereo unspecified) do in these assays?
hgDAF-12 ag: -0.3; DAX1 inh-1: 1.6; hcDAF12 agonist: -1.7; DAX1 inh-2: 0.2; ssDAF12 agonist: -0.9

How did COc1ccc(/C=C2\SC(=O)N(CCC(=O)N(C)C3CCS(=O)(=O)C3)C2=O)cc1 (stereo unspecified) do in these assays?
hgDAF-12 ag: -0.8; DAX1 inh-1: 0.2; hcDAF12 agonist: -0.7; DAX1 inh-2: 0.4; ssDAF12 agonist: -0.7

Results for COc1ccc(-c2nnc3ccc(SCC(=O)Nc4nc5ccccc5s4)nn23)cc1OC ?
hgDAF-12 ag: 11.1*; DAX1 inh-1: -0.8; hcDAF12 agonist: -0.1; DAX1 inh-2: -0.2; ssDAF12 agonist: -1.2

What do the screens show for `O=C(Nc1ccc(Cl)c(Cl)c1)C1CCN(c2ncccn2)CC1`?
hgDAF-12 ag: 5.9; DAX1 inh-1: -0.9; hcDAF12 agonist: -2.4; ssDAF12 agonist: -1.4

Results for O=C(/C=C/c1cccs1)NNC(=O)c1ccccc1 ?
hgDAF-12 ag: 6.7; DAX1 inh-1: 1.5; hcDAF12 agonist: 6.0*; DAX1 inh-2: 0.2; ssDAF12 agonist: -0.1

How did C(=C\c1cc(/C=C/c2ccccc2)ncn1)/c1ccccc1 do in these assays?
hgDAF-12 ag: 4.1; DAX1 inh-1: 1.3; hcDAF12 agonist: 3.0; DAX1 inh-2: 5.0*; ssDAF12 agonist: -0.3

What do the screens show for `Cc1ccc(CNc2ncccc2-c2nc3cc(Cl)ccc3o2)cc1`?
hgDAF-12 ag: 0.3; DAX1 inh-1: -0.2; hcDAF12 agonist: 2.1; DAX1 inh-2: 0.2; ssDAF12 agonist: -0.3

Results for Cc1ccccc1NC(=O)OCCN1CCCC12CCC(c1ccccc1)CC2 (stereo unspecified) ?
hgDAF-12 ag: -2.0; hcDAF12 agonist: -1.2; ssDAF12 agonist: -1.6

Results for O=C(Nc1ccccc1C(F)(F)F)c1cc2ccccc2o1 ?
hgDAF-12 ag: 13.1*; DAX1 inh-1: 3.4; hcDAF12 agonist: 4.2; DAX1 inh-2: 5.2*; ssDAF12 agonist: 0.5

What do the screens show for `COc1cc(NC(=O)c2ccccc2)c(C)cc1NC(=O)CSc1nnc(COc2ccccc2)n1Cc1ccco1`?
hgDAF-12 ag: -2.4; DAX1 inh-1: -1.8; hcDAF12 agonist: 1.5; ssDAF12 agonist: -0.8

What do the screens show for `CC(CN1CCCCC1)C(=O)NN` (stereo unspecified)?
hgDAF-12 ag: -1.0; DAX1 inh-1: 0.3; hcDAF12 agonist: -1.1; DAX1 inh-2: 0.4; ssDAF12 agonist: -1.3

What do the screens show for `COC(=O)C12C=C3CC(c4ccc(OC)cc4)=C3C(=O)N1Cc1[nH]c3ccccc3c1C2` (stereo unspecified)?
hgDAF-12 ag: -2.5; DAX1 inh-1: -0.6; hcDAF12 agonist: 0.8; ssDAF12 agonist: -0.7

Results for Cc1ccccc1N(CC(=O)NC1CCCCC1)C(=O)CCCC(=O)Nc1ccccn1 ?
hgDAF-12 ag: -1.3; DAX1 inh-1: -0.2; hcDAF12 agonist: -3.3; DAX1 inh-2: 5.0*; ssDAF12 agonist: -1.0

How did COC(=O)C/C=C/[C@H](C)[C@@H](NC(=O)C(F)(F)F)c1ccccc1Br do in these assays?
hgDAF-12 ag: 0.0; DAX1 inh-1: -0.1; hcDAF12 agonist: -1.8; ssDAF12 agonist: -0.9

How did Cc1ccc(NC(=O)CNC(=O)Cc2cccc3ccccc23)nc1 do in these assays?
hgDAF-12 ag: 1.6; DAX1 inh-1: 0.2; hcDAF12 agonist: 3.1; DAX1 inh-2: -0.5; ssDAF12 agonist: -0.8
